ALR H2O2 inh: inhibitors of human sulfhydryl oxidase ALR | P55789 | purified ALR, DTT oxidation, H2O2 HRP-luminol luminescence | inhibition, % (test concentration not listed) | actives 3.8% (n = 290,000) | AID 485317;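 active = mean replicate inhibition above about 79%, with every replicate also reaching it, limit read from the data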
Target sequence (P55789 whole entry, looked up): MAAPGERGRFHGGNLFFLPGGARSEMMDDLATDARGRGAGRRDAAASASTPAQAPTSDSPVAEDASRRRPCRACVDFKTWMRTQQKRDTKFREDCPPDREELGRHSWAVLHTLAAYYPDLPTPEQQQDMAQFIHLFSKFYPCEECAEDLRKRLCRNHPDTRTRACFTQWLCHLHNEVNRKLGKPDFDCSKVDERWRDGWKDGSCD
SUMO Mot1 rescue: SUMOylation pathway inhibition by Mot1-301 growth rescue; S. cerevisiae Mot1-301 growth rescue, ATP luminescence, 38.5C; percent above DMSO median, 100 means doubled; growth rescue, % at 18.8 µM; actives 1% (n = 320,000); AID 2716;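 active = every valid replicate shows activation above 250% relative to neutral control wells; inactive = the rest, any valid replicate at or below 250%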;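 also: OY570 slx delta 5 strain wells were the positive control but not used for scaling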
M18AAP inhibitor: PfM18AAP enzyme inhibition; recombinant PfM18AAP, H-Glu-NHMec fluorogenic cleavage; inhibition, % at 7.35 µM; actives 1.2% (n = 290,000); AID 1822;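 active = inhibition above the campaign mean inhibition over all tested compounds plus 3 SD, cut at about 28% in these data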;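 also: 0% = plate median of test compound wells and 100% = 2 mM ZnCl2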
HIF activator: HIF pathway transcriptional activation; actives 0.32% (n = 300,000); U2OS HRE-luciferase reporter, luminescence; normalized: DMSO 0%, desferrioxamine 100%; activation, % at 7.5 µM (by protocol);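 active = mean activation of at least 10% of the iron chelator positive control signal, with at least half of replicates also reaching 10%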
An asterisk follows results filed as active; ? = inconclusive; nt = no result shown. An excerpt weighted towards active compounds, which were near 5.3% of everything screened.

SMILES	ALR H2O2 inh	SUMO Mot1 rescue	M18AAP inhibitor	HIF activator
C=CCOc1ccc(/C=N/Nc2ccccn2)cc1OC	15	0	-2	5
O=C(Nc1nc(-c2cccs2)cs1)c1ccc([N+](=O)[O-])o1	-53	146	nt	nt
O=C(CCNS(=O)(=O)c1ccc(Cl)cc1)N1CCOCC1	0	7	-5	-1
COc1cccc(-c2csc(NC3OC(=O)c4c3ccc(OC)c4OC)n2)c1 (configuration not stated)	97*	-2	-15	0
CCC1(C)N=C(N)Nc2nc3cc(C)c(C)cc3n21 (configuration not stated)	99*	18	0	-15
CCN(C(=O)COC(=O)c1ccc(Br)o1)C1CCCCC1	-2	4	-1	0
COc1cccc(/C=N/Nc2snc(SC)c2C#N)c1O	86*	-14	9	2
Cc1sc2nc(CN3CCCC3)nc(Cl)c2c1C	22	-12	12	0
CC(C)(C)c1nnc2sc(SCC(=O)c3ccc(Cl)cc3)nn2c1=O	nt	-13	4	nt
Cc1[nH]c2ccccc2c1N=Nc1ccccc1F	99*	30	1	2
O=S(=O)(c1ccc(N2CCOCC2)nc1)N(Cc1ccccn1)Cc1ccccn1	-6	10	-15	1
CCN(C(=O)CN1CCN(c2ccccc2O)CC1)c1c(N)n(Cc2ccccc2)c(=O)[nH]c1=O	98*	-13	28*	0
O=c1c(Cl)c(Cl)cnn1Cc1ccccc1Cl	95*	-14	5	-6
CC(C)CN(C(=O)CSc1nc2ccccc2[nH]1)C1CCS(=O)(=O)C1 (configuration not stated)	nt	-8	nt	nt
CCN(Cc1ccncc1)S(=O)(=O)c1ccc(C(C)=O)cc1	90*	3	6	0
COc1ccc(-c2nc(CSCC(=O)NC3CCCC3)c(C)o2)cc1OC	99*	7	1	0
COC(=O)[C@@]12CCCN1[C@H](c1ccc(-c3ccccc3)c(OC)c1)[C@H]1C(=O)N(C)C(=O)[C@H]12	-1	1	nt	nt
Cc1cccc(N2CCN(C(=O)c3ccncc3)CC2C)c1 (configuration not stated)	98*	0	0	1
COc1ccc(N(C(C)C(=O)N/N=C/c2cccnc2)S(C)(=O)=O)cc1 (configuration not stated)	-17	-3	4	0
Cc1ccc(CNC(=O)CCS(=O)(=O)c2ccc(Br)s2)o1	13	11	3	0
CCOc1ccc(NC(=O)N2CCC(C(N)=O)(N3CCCCC3)CC2)cc1	-3	-3	28*	0
c1ccc(N2CCOCCOCCOCCOCCOCC2)cc1	96*	-5	2	0
Cc1ccc(C(=O)CSc2nnc(-c3ccco3)n2C)cc1	19	0	-2	0
Fc1ccc(C(c2nnnn2CCc2ccccc2)N2CCCc3ccccc32)cc1 (configuration not stated)	-5	nt	1	-6
Cc1ccc(-c2nnc(Sc3nc4ccccc4o3)c3ccccc23)cc1	3	12	-12	94*
SMILES	ALR H2O2 inh	SUMO Mot1 rescue	M18AAP inhibitor	HIF activator
COc1cccc(NC(=O)Nc2cccnc2)c1	-6	-3	1	2
CC(Nc1nc(-c2ccc3c(c2)NC(=O)CO3)cs1)c1ccccc1 (configuration not stated)	98*	1	4	1
CSc1nncc(/C(C)=N\Nc2ccccc2)n1	-1	297*	1	1
O=C(N/C(=C\c1ccco1)C(=O)N1CCCC1)c1ccccc1	25	1	32*	0
O=C(NNc1ncc(C(F)(F)F)cc1Cl)c1c(Cl)cccc1Cl	nt	-16	9	2
COc1ccc(N2CCN(C(=O)CCc3ccccc3)CC2)cc1	97*	13	-1	0
COc1cc(/C=C2\S/C(=N/S(=O)(=O)c3ccc(C)cc3)NC2=O)c([N+](=O)[O-])cc1OC	21	-9	17	1
Cc1ccccc1C(=O)NNC(=S)NC(=O)c1ccccc1	98*	-10	21	0
CC(C)(C)/C(O)=C(/C#N)c1nc2ccccc2[nH]1	1	10	5	-1
Nc1c(C(=O)N2CCOCC2)sc2nc3c(cc12)CCCC3	nt	5	31*	-3
CCOc1ccc(OCCC(=O)OCC(=O)NCCc2ccc(S(N)(=O)=O)cc2)cc1	12	-7	nt	nt
COc1ccc(S(=O)(=O)Nc2c(C(=O)O)[nH]c3ccc(OC)cc23)cc1	98*	9	-3	1
Cc1ccc(NC(=O)c2ccoc2C)cc1C	0	-14	6	3
c1ccc(CNc2ccc(N3CCOCC3)cc2)cc1	99*	2	nt	nt
CCOC(=O)C(C)On1c(-c2ccccc2)nc2ccc([N+](=O)[O-])cc21 (configuration not stated)	97*	10	5	2
Oc1c(Cl)cc(Cl)cc1Sc1cc(Cl)cc(Cl)c1O	25	282*	11	0
Cc1ccc(NC(=O)CC2SC(=O)N(c3ccccc3)C2=O)cc1 (configuration not stated)	98*	-17	-8	1
O=C(c1ccc(S(=O)(=O)Nc2ccc(F)cc2)cc1)N1CCN(c2ccccn2)CC1	nt	6	6	-1
CCOC(=O)c1c(SCC(=O)Nc2nc(C)cs2)nc(=O)[nH]c1C	99*	13	-8	0
COC(=O)c1cc(C(=O)Nc2nnc(CC(C)C)s2)cc([N+](=O)[O-])c1	0	-10	-2	0
COc1ccccc1-c1cc(C(=O)N/N=C/c2ccoc2)c2ccccc2n1	14	0	6	0
CCCCc1ccc(NC(=S)NCCN2CCOCC2)cc1	17	731*	2	0
NC1=NC(=O)C(Cc2ccc(OC(F)(F)F)cc2)S1 (configuration not stated)	-4	-21	2	1
COc1cc(NC(=O)CSc2nnc(-c3cc(C)on3)o2)cc(OC)c1	-7	5	-7	2
NC1=NN=C(c2ccc3c(c2)OCCO3)CS1	99*	7	13	-2
SMILES	ALR H2O2 inh	SUMO Mot1 rescue	M18AAP inhibitor	HIF activator
CC(C)(C)NC(=O)C(Cc1ccccc1)NS(=O)(=O)c1ccc2c(c1)CCC(=O)N2 (configuration not stated)	98*	1	-14	0
Cc1ccc(-c2nc3ncccn3c2Nc2ccc3c(c2)OCCO3)o1	99*	9	12	3
COc1ccc(CC(=O)NCC(=O)Nc2ccccc2Br)cc1	-4	-3	-1	0
O=C(CCc1ccccc1)Nc1ccc(S(=O)(=O)N2CCOCC2)cc1	-20	-4	-15	0
Cc1occc1-c1nnc(SCC(N)=O)o1	-5	-20	-3	-1
Cc1ccc(S(=O)(=O)/N=C2/NC(=O)/C(=C/c3cc([N+](=O)[O-])ccc3O)S2)cc1	29	-2	30*	?
CCC1(O)c2ccccc2-c2ncccc21 (configuration not stated)	-9	-2	6	-1

Compound activity deposited in PubChem BioAssay by several laboratories.
